The target of the experiment is AMP-activated protein kinase, AMPK (Homo sapiens) (UniProt P54646+O43741+P54619+Q9UGJ0+Q9Y478+Q13131+Q9UGI9). The experiment can be described thus: AMP-dependent Kinase enzyme assay. An in vitro enzyme assay that detects ADP turnover that is directly proportional to AMPK activity. This uses naive AMPK that is activated during the assay with MK-8722. Also noted: scale not given: direction of the effect not stated beside the values. It is filed as functional. To be noted: 30 µM.
With `Cc1cc(C)n2cc(CN3CCC(N4CCN(C)C4=O)CC3)nc2n1`, the Percent Effect was found to be 5.03%.
In the case of `Cc1ccc(-c2cc(CNC(=O)NC3CCCCNC3=O)on2)cc1` (stereo not given) it was -0.304%; in that of `CN1N=C(C(=O)NCCc2ccc(OC3CCCC3)cc2)CCC1=O`, -0.783%; in that of `CCn1cc(-c2cc(C(=O)N3CCOCC3)c3cc(Cl)ccc3n2)cn1`, 11.8%.
Turning to `CCn1nc(C)c(CCN2CC3(CCOC3)CCC2=O)c1C` (stereo not given), the Percent Effect is -1.79%.
With `Cc1[nH]nc(CCC(=O)N2CCc3ncnc(NCCO)c3CC2)c1C`, the Percent Effect came to 3.08%.
For `Cc1cc(C(N)=O)ccc1NC(=O)N1CCN(c2cccs2)CC1`, the Percent Effect was -2.73%.
In the case of `CCCN(CCC)C(=O)c1cnn(C)c1C` it was 3.84%; in that of `O=C(NCc1csc2ccc(Cl)cc12)c1cc2n(n1)CCNC2`, 10.6%.
In the case of `CNC(=O)c1sc(C(NC(=O)c2ccccc2)C2CC2)nc1C` (stereo not given) it was -1.61%.
In the case of `CS(=O)(=O)CC1(CNc2cc(C#N)c3cc(Cl)ccc3n2)CC1` it was -0.595%; in that of `CCN(CC)C(CNC(=O)c1ccnc(N(C)C)c1)c1ccsc1` (stereo not given), -4.85%.
With `CC(=O)N1CCC(Cc2ccc(-c3ccnn3C)nc2)CC1`, the Percent Effect was -2.26%.
Regarding `O=C(C1CCCO1)N1CCC(n2cc(-c3ccc(F)cc3)nn2)CC1` (stereo not given), the Percent Effect came to 3.48%.
`Cc1cc(CC(=O)NC2CCCN(c3ccccc3F)C2=O)n[nH]1` (stereo not given): the Percent Effect amounted to 10.6%.
Consider `Cc1nc(CN2CCN(c3cc(CCN)ncn3)CC2)cs1`, for which the Percent Effect was -0.86%.
On to `Cc1noc(-c2ccc(N(C)Cc3cccnc3)nc2)n1`, for which the Percent Effect is -3.84%.
Consider `Cn1nnnc1SCC1(O)CCCCC1`, for which the Percent Effect was 32.1%.
As to `CC(C)c1cc(NCc2csc(C(C)C)n2)nc(N)n1`, the Percent Effect was -7.72%.
With `CN(C)S(=O)(=O)c1ccc(=O)n(CC2CCCCO2)c1` (stereo not given), the Percent Effect amounted to 8.37%.
